Results published in PubChem BioAssay AID1159580 (chemical genetic matrix, 2015).
In all, about 5,500 compounds went through this assay and about 2,000 (36%) were called active. Another 18% or so got no clear call; they are omitted. This is one part of the list. A number with no mark means an inactive call. Rule as the data show it: active = normalized growth mostly below about 0.91 (no sharp cut-off); inconclusive = no clear call, values can overlap the other calls; inactive = mostly above about 0.92.

Experiment: chemical genetic growth profiling, strain panel (AID 1159580);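 also: tested at 20 µM; growth read once vehicle control cultures reached saturation at 30 °C; 1 = growth at the plate median or of vehicle wells; lower values mean less growth of the strain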
Conditions: growth OD
[1] = S. cerevisiae deletion strains, locus YAL013W, strain DEP1, active compounds read low
[2] = S. cerevisiae deletion strains, locus YBR229C, strain ROT2, active compounds read low
[3] = S. cerevisiae deletion strains, locus YCL061C, strain MRC1, active compounds read low
[4] = S. cerevisiae deletion strains, locus YDL101C, strain DUN1, active compounds read low
[5] = S. cerevisiae deletion strains, locus YDR150W, strain NUM1, active compounds read low
[6] = S. cerevisiae deletion strains, locus YEL061C, strain CIN8, active compounds read low
[7] = S. cerevisiae deletion strains, locus YGR078C, strain PAC10, active compounds read low
[8] = S. cerevisiae deletion strains, locus YHR030C, strain SLT2, active compounds read low
[9] = S. cerevisiae deletion strains, locus YHR087W, strain rtc3, active compounds read low
[10] = S. cerevisiae deletion strains, locus YJR043C, strain POL32, active compounds read low
[11] = S. cerevisiae deletion strains, locus YJR075W, strain HOC1, active compounds read low
[12] = S. cerevisiae deletion strains, locus YKL190W, strain CNB1, active compounds read low
[13] = S. cerevisiae deletion strains, locus YLR039C, strain RIC1, active compounds read low
[14] = S. cerevisiae deletion strains, locus YLR058C, strain SHM2 (second series), active compounds read low
[15] = S. cerevisiae deletion strains, locus YLR085C, strain ARP6, active compounds read low
[16] = S. cerevisiae deletion strains, locus YLR262C, strain YPT6, active compounds read low
[17] = S. cerevisiae deletion strains, locus YML094W, strain GIM5, active compounds read low
[18] = S. cerevisiae deletion strains, locus YMR219W, strain ESC1, active compounds read low
[19] = S. cerevisiae deletion strains, locus YMR263W, strain SAP30, active compounds read low
[20] = S. cerevisiae deletion strains, locus YNL128W, strain TEP1, active compounds read low
[21] = S. cerevisiae deletion strains, locus YNL153C, strain GIM3, active compounds read low
[22] = S. cerevisiae deletion strains, locus YNL298W, strain CLA4 (second series), active compounds read low
[23] = S. cerevisiae deletion strains, locus YNL322C, strain KRE1, active compounds read low
[24] = S. cerevisiae deletion strains, locus YNR030W, strain Alg12, active compounds read low
[25] = S. cerevisiae deletion strains, locus YOL006C, strain TOP1, active compounds read low
[26] = S. cerevisiae deletion strains, locus YPL055C, strain LGE1, active compounds read low
[27] = S. cerevisiae deletion strains, locus YPL241C, strain CIN2, active compounds read low
[28] = S. cerevisiae deletion strains, locus YPR135W, strain CTF4, active compounds read low
[29] = S. cerevisiae strains, strain wild type, active compounds read low
[30] = S. cerevisiae deletion strains, locus YGR229C, strain SMI1, active compounds read low

SMILES: CC(=O)CSc1nsc(SCC(C)=O)c1C#N
- normalized growth [1]: 1.01
- normalized growth [2]: 1
- normalized growth [3]: 1.01
- normalized growth [4]: 0.974
- normalized growth (S. cerevisiae deletion strains, locus YDL134C, strain PPH21, active compounds read low): 1.01
- normalized growth [5]: 0.99
- normalized growth [6]: 1.02
- normalized growth [7]: 0.997
- normalized growth [8]: 0.992
- normalized growth [9]: 0.971
- normalized growth [10]: 1
- normalized growth [11]: 0.995
- normalized growth [12]: 1.01
- normalized growth [13]: 1.01
- normalized growth [14]: 0.992
- normalized growth [15]: 1
- normalized growth [16]: 0.962
- normalized growth [17]: 1.01
- normalized growth [18]: 0.989
- normalized growth [19]: 0.996
- normalized growth [20]: 1.01
- normalized growth [21]: 0.979
- normalized growth [22]: 0.988
- normalized growth [23]: 1.01
- normalized growth [24]: 0.986
- normalized growth [25]: 0.87
- normalized growth [26]: 0.903
- normalized growth [27]: 0.992
- normalized growth [28]: 0.918
- normalized growth [29]: 1

SMILES: COc1ccc2[nH]c(I)c(CCNC(C)=O)c2c1
- normalized growth [1]: 1.03
- normalized growth (S. cerevisiae deletion strains, locus YAL040C, strain CLN3, active compounds read low): 0.959
- normalized growth (S. cerevisiae deletion strains, locus YCL061C, strain MRC1 (second series), active compounds read low): 1.01
- normalized growth (S. cerevisiae deletion strains, locus YDR363W, strain ESC2, active compounds read low): 1.02
- normalized growth (S. cerevisiae deletion strains, locus YER002W, strain NOP16, active compounds read low): 1.01
- normalized growth [7]: 1.02
- normalized growth [30]: 0.998
- normalized growth [11]: 1.11 [resistant] (active)
- normalized growth [20]: 1.1
- normalized growth [21]: 0.997
- normalized growth (S. cerevisiae deletion strains, locus YNL175C, strain NOP13, active compounds read low): 1.01
- normalized growth (S. cerevisiae deletion strains, locus YNL197C, strain WHI3, active compounds read low): 1.01
- normalized growth (S. cerevisiae deletion strains, locus YNL224C, strain SQS1, active compounds read low): 1.02
- normalized growth [23]: 1.02
- normalized growth [26]: 1.09
- normalized growth [27]: 1.01

SMILES: CCCc1ccc(OC)cc1NC(C)=O
- normalized growth [1]: 1.01
- normalized growth [2]: 1.01
- normalized growth [3]: 1.03
- normalized growth [4]: 1
- normalized growth [5]: 0.95
- normalized growth [6]: 0.996
- normalized growth [7]: 1.02
- normalized growth [30]: 0.991
- normalized growth [8]: 1.06
- normalized growth [9]: 1
- normalized growth [10]: 1
- normalized growth [11]: 0.996
- normalized growth [12]: 0.991
- normalized growth [13]: 1.02
- normalized growth [14]: 1.02
- normalized growth [15]: 1.03
- normalized growth [16]: 0.987
- normalized growth [17]: 1.03
- normalized growth [18]: 1.01
- normalized growth [19]: 1.01
- normalized growth [21]: 1.03
- normalized growth [22]: 1.05
- normalized growth [23]: 1.01
- normalized growth [24]: 1.02
- normalized growth [25]: 1.06
- normalized growth [26]: 0.99
- normalized growth [27]: 0.999
- normalized growth [28]: 1.06
- normalized growth [29]: 0.999
